The supplement of paper PMC6555819

Tests used:
Assay in all cases: PBM binding z-score (relative to random genomic background probes); higher = stronger binding; sequences stand for … in GC…GCGATTGACAGCGTAGAATGAAGG
[1] = system: RARb homodimer (NR concentration 270 nM)
In short: (§1)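 The probes on custom Agilent 4×180K protein-binding microarrays were double-stranded, with 34-nt variable regions bearing direct-repeat seeds, single-nucleotide variants, half-site ablations and random human genomic background sequences. Incubation lasted 1 h with ligand-free nuclear receptor dimers in PBS pH 7.4, 2% milk, 0.02% Triton X-100, 1 mM DTT, 0.2 mg/mL BSA and 0.4 mg/ml salmon testes DNA. Antibodies against each partner (one per run) detected bound dimers, and fluorescence scans were regression-normalized. Binding z-scores take the random background probes as reference.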

[2] = system: RARg:RXRa (NR concentration 270 nM, RXRa partner concentration 90 nM)
In short: as §1

[3] = system: RARg homodimer (NR concentration 270 nM)
In short: as §1

[4] = system: RXRa DBDmut IVT, anti-RXR (DBD mutation: RXRa K156A/R161A, NR concentration 90 nM)
In short: as §1

[5] = system: RXRa homodimer (NR concentration 180 nM)
In short: as §1

[6] = system: THRa:RXRa (NR concentration 90 nM, RXRa partner concentration 90 nM)
In short: as §1

[7] = system: THRa homodimer (NR concentration 90 nM)
In short: as §1

[8] = system: VDR:RXRa (NR concentration 270 nM, RXRa partner concentration 90 nM)
In short: as §1

[9] = system: VDR homodimer (NR concentration 270 nM)
In short: as §1

Sequence	PBM binding z-score [1]	PBM binding z-score [2]	PBM binding z-score [3]	PBM binding z-score [4]	PBM binding z-score [5]	PBM binding z-score [6]	PBM binding z-score [7]	PBM binding z-score [8]	PBM binding z-score [9]
TCGAGTAGGTTACGGGCGCATTCAGGGATGAAGA	0.216	0.276	0.202	-0.064	0.599	0.304	-0.327	-0.354	-0.375
CAAACTAGGTCACCGGAAGGTCATAGTCCGCATG	5.85	7.82	6.45	1.8	5.92	4.58	3.33	5.66	2.78
ATATGTAGGTTAGGGTTATTCAGAAAGTAGGGAA	1.72	1.45	1.05	1.06	2.13	2.45	1.52	1.94	1.23
CGAACTAGGTCAAAGGACAGTGACAGGCGACGTA	3.39	4.39	5.1	1.78	3.89	2.69	0.589	1.47	0.435
CGAACTAGGTCACCAGGACAGTGATGAGGTTGGA	3.53	4.4	5.41	1.28	3.45	3.42	2.08	2.17	1.13
ATCCAAAGGTCGAGGTGAGTATAGAGAAAGGGAA	3.21	4.69	4.83	1.19	5.1	3.07	1.07	3.05	1.09
CTATGTAGGGTAAGGGGGTCATTCAGTTTGAAAG	4.04	5	3.92	2.91	5.44	3.99	2.95	7.01	6.62
TCATATAGGTAATCAGGTGAAAGTCCGTAAGTTA	0.773	0.361	0.3	1.52	0.885	1.82	1.51	1.19	0.521
TCTCGGAGGACACGAAGGTCAAAGCTTTCCAGAG	4.15	4.3	4.3	1.15	3.26	3.4	1.44	3.87	2.67
CCGAGTAGGTTACGAGGGGGCGTTCAGTGCGAAT	1.42	2.52	1.89	1.17	1.42	3.16	0.485	4.72	2.88
GCTGCAAGGTCAACTGATGGTCAGCTAAAGCTCG	4.71	7.17	7.04	3.75	5.7	4.18	2.31	4.66	2.53
CCTACTGGGCCACGAAAGGTGATTGATTCAGTGA	1.02	0.589	0.505	-0.663	0.207	1.41	-0.377	-0.281	-0.289
CAAAATAGGTCAAGAGGTCAAAGTCCGCTTCCCG	6.03	8.39	7.82	2.72	8.82	4.28	1.76	6.53	3.91
